Source: PubChem BioAssay AID2599 (Sanford-Burnham Center for Chemical Genomics, 2010)
Out of some 330,000 compounds screened, about 5,800 (1.8%) were called active. This is one part of a sample in which actives are shown more often than they occur.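 The calls were made as follows: active = inhibition above about 50% at the single tested dose (limit read from the data); inactive = the rest.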

What follows are compounds tested against Sentrin-specific protease 6 (Homo sapiens) (UniProt Q9GZR1) (assay: SENP6 protease inhibitors, primary screen, biochemical, luminescence, uHTS (AID 2599;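 also: plate controls were DMSO wells with enzyme for no effect and DMSO wells lacking enzyme for full effect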)). Conditions: Recombinant SENP6 catalytic domain, aminoluciferin luminescence; at 10 µM; hits give high values.
Chain of Sentrin-specific protease 6 (Homo sapiens) (Q9GZR1 628-1112 limits assumed): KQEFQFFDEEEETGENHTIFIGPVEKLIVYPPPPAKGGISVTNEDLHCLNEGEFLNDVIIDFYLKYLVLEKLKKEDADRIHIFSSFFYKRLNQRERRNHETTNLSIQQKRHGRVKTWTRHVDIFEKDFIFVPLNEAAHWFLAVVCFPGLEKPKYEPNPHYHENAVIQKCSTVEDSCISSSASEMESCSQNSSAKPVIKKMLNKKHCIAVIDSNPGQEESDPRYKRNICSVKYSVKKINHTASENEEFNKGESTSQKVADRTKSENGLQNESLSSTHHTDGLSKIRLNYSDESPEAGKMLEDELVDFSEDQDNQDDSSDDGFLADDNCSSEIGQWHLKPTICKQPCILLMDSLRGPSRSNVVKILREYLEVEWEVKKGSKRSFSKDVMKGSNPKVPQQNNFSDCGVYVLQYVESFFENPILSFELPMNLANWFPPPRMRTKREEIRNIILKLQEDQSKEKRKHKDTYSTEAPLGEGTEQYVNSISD
`CN1C(=O)/C(=N/OC(=O)c2ccccc2Br)c2ccccc21` was tested, and the inhibition was 20.2% (inactive). `CC(C)c1ccc(C(=O)OC2CCOC2=O)cc1` (stereo unspecified) was tested, and the inhibition was -5.48% (inactive). `CCCc1nc2ccccc2c(=O)n1/N=C/c1ccc(O)c(O)c1` was tested, and the inhibition was -27.3% (inactive). For `COc1cccc(N2CC(C(=O)NCc3n[nH]c(=O)c4ccccc34)CC2=O)c1` (stereo unspecified), the inhibition was -13.6% (inactive). With `CCCN1CC=C2C(C#N)=C(N)C(C#N)(C#N)C(c3cc(OC)ccc3OC)C2C1` (stereo unspecified) the inhibition was 0.193% (inactive). `O=C(Nc1cc2ccccc2oc1=O)C1CCCCC1` was tested, and the inhibition was 62.5% (active). In the case of `O=C(c1ccc(F)cc1)n1c(=S)nc2ccccn21`, the inhibition is reported as 71.7% (active). For `O=C(Nc1ccc2oc(-c3ccc4ccccc4c3)nc2c1)c1cccs1`, the inhibition was -13.1% (inactive). For `CC1CN(C(=S)Nc2cccc(F)c2)CC(C)O1` (stereo unspecified), the inhibition was 15.9% (inactive). `O=C(Nc1nnc(C2CC2)s1)c1cc(Cl)sc1Cl` was tested, and the inhibition was 4.15% (inactive). In the case of `COCCCNC(=O)Cn1c(=O)n(Cc2ccccc2Cl)c(=O)c2cc(OC)c(OC)cc21`, the inhibition is reported as -8.65% (inactive). `COc1cc2c3c(c1)/C(=C1/SC(=S)NC1=O)C(=O)N3C(C)(C)C=C2C` was tested, and the inhibition was 24.2% (inactive). `CCN(CC)CCOCCOc1ccc(Cl)c2ccccc12` was tested, and the inhibition was -6.66% (inactive). `Cc1ccc(F)c(NC(=O)CCOc2ccccc2C)c1` was tested, and the inhibition was 5.27% (inactive). In the case of `O=S(=O)(Nc1ccc(O)c2ccccc12)c1ccc(OC(F)(F)F)cc1`, the inhibition is reported as 74.9% (active). `CC(C)N1C(=O)N(c2ccccc2)C(C)(O)CC1(C)C` (stereo unspecified) was tested, and the inhibition was -17.1% (inactive). `O=C(OCC(=O)N1CCN(c2ccccc2)CC1)c1ccc([N+](=O)[O-])s1` was tested, and the inhibition was 49.4% (inactive). With `O=C(Nc1ccccc1-c1nc2ccccc2[nH]c1=O)c1cccs1` the inhibition was 0.16% (inactive). `Clc1ccc(Nc2ccc3ccccc3n2)cc1` was tested, and the inhibition was 89.2% (active). `Cc1ccc(S(=O)(=O)NCC(=O)N(CC(=O)NC2CCCCC2)Cc2ccco2)cc1` was tested, and the inhibition was 1.15% (inactive). In the case of `CC(C)C(=O)Nc1nnc(Sc2ccc(N(C)C)cc2)s1`, the inhibition is reported as -0.866% (inactive). For `Cc1nnc(NC(=O)/C=C/c2ccco2)s1`, the inhibition was -18.6% (inactive). With `O=C(Nc1ccc(N2CCOCC2)cc1)c1ccc2c(c1)OCO2` the inhibition was 25.4% (inactive). With `COc1ccc(C(=O)Nc2ccc3c(c2)OCO3)cc1OC` the inhibition was 80.8% (active). In the case of `CC(C)n1c(COc2ccccc2)nc2ccccc21`, the inhibition is reported as -4.84% (inactive). `CCOC(=O)c1cnc(COc2ccccc2Cl)[nH]c1=O` was tested, and the inhibition was -27.6% (inactive). With `C#CCOc1ccccc1/C=C1/C(=O)ON=C1C` the inhibition was 9.07% (inactive). In the case of `CCOc1ccc(OCC)c(NC(=O)CCS(=O)(=O)c2ccc(C)cc2)c1`, the inhibition is reported as -6.59% (inactive). For `COc1ccccc1N=Cc1c(O)c2ccccc2oc1=O`, the inhibition was 81% (active). With `COC(=O)c1ccccc1NC(=O)C1(S(=O)(=O)c2ccc(Cl)cc2)CC1` the inhibition was 16.9% (inactive). `COCc1nnc(NC(=O)c2ccc3c(c2)OCO3)s1` was tested, and the inhibition was 13.6% (inactive). With `C=CCn1c(-c2ccc(Cl)cc2)ccc(C#N)c1=O` the inhibition was 4.58% (inactive). For `CCOC(=O)Cc1csc(SCC(=O)NC(C)C23CC4CC(CC(C4)C2)C3)n1` (stereo unspecified), the inhibition was -13.9% (inactive). `COc1cc2ccccc2cc1C(=O)Nc1nc(C)c(C(C)=O)s1` was tested, and the inhibition was 16.4% (inactive). With `Clc1ccc(-n2nnnc2-c2cnc(-c3ccccn3)nc2-c2cccs2)cc1` the inhibition was 1.6% (inactive). For `Cc1ccc(NS(=O)(=O)c2ccc(-c3coc(C)n3)cc2)c(C)c1`, the inhibition was -4.93% (inactive). `COc1ccc(S(=O)(=O)N2CCOCC2)cc1NC(=O)Cc1c(F)cccc1Cl` was tested, and the inhibition was 2.93% (inactive). For `COC(=O)Cc1ccc(N(Cc2ccccc2F)S(=O)(=O)c2ccc(Br)cc2)cc1`, the inhibition was -6.45% (inactive). With `N#Cc1ccc(OCc2nnc(-c3ccc([N+](=O)[O-])cc3)o2)cc1` the inhibition was -4.94% (inactive). For `CC1COC2C(O1)N(S(C)(=O)=O)CCN2S(C)(=O)=O` (stereo unspecified), the inhibition was -1.6% (inactive). `O=C(O)c1ccc2c3c(cccc13)C(=O)N(OS(=O)(=O)c1ccccc1)C2=O` was tested, and the inhibition was 60.3% (active). In the case of `CC(=O)Nc1ccc(NC(=O)C(NS(=O)(=O)c2ccc3c(c2)OCCO3)C(C)C)cc1` (stereo unspecified), the inhibition is reported as 16.7% (inactive). With `CCCCc1cc(=O)oc2cc(C)cc(OCc3nn[nH]n3)c12` the inhibition was -1.99% (inactive). `O=[N+]([O-])c1cccc(C2=NCCS2)c1` was tested, and the inhibition was -2.08% (inactive). `Cc1ccc(NC(=O)CN(C)CC(=O)Nc2cccc(F)c2)cc1[N+](=O)[O-]` was tested, and the inhibition was -3.74% (inactive). In the case of `Oc1ccc(CNc2ccccc2O)cc1`, the inhibition is reported as 17.3% (inactive). With `Cc1[nH][nH]c(=O)c1C(c1ccc(-c2ccc(Cl)cc2)o1)c1c(C)[nH][nH]c1=O` the inhibition was 53.1% (active). For `COc1cc(SC)ccc1C(=O)N(Cc1ccccc1)c1ccccc1`, the inhibition was -10.9% (inactive). In the case of `CCc1ccc(Oc2coc3cc(O)ccc3c2=O)cc1`, the inhibition is reported as 14% (inactive). With `N=c1oc2ccccc2cc1C(=O)NCc1ccccc1` the inhibition was -3.97% (inactive). For `O=C(CN1CCN(S(=O)(=O)c2cccc(Cl)c2)CC1)N1CCCCC1`, the inhibition was -12.8% (inactive). With `CCn1nc(C)c(CN2CCN(Cc3ccc(OC)c(C)c3C)C(CCO)C2)c1C` (stereo unspecified) the inhibition was -13.1% (inactive). For `CC(C)(C)c1cc(C(=O)N/N=C/c2ccc([N+](=O)[O-])s2)n[nH]1`, the inhibition was 35.9% (inactive). `CC(C)(C)CC(C)(C)NCC(O)COCCOc1ccc(Br)cc1` (stereo unspecified) was tested, and the inhibition was 9.07% (inactive). In the case of `c1ccc2sc(NN=C3CCCC3)nc2c1`, the inhibition is reported as 84.1% (active). In the case of `O=C(Nc1c2c(nn1-c1cccc(Cl)c1)CS(=O)(=O)C2)c1cccs1`, the inhibition is reported as -6.08% (inactive). With `Cc1ccc(C(=O)NNC2=Nc3cc([N+](=O)[O-])ccc3OC2)cc1` the inhibition was -18.4% (inactive). `CCCn1nnnc1NCc1ccc(CC)cc1` was tested, and the inhibition was -6.18% (inactive). `CCN(CC)c1ccc(C(=O)N/N=C/c2ccc(N3CCOCC3)cc2)cc1` was tested, and the inhibition was -7.9% (inactive). For `CC1CCC(CN2CCN=C2N(C)C)CC1` (stereo unspecified), the inhibition was -19.7% (inactive). In the case of `CCOC(=O)[C@H]1CCC[C@@H](NS(=O)(=O)c2ccc(NC(C)=O)cc2)C1`, the inhibition is reported as 4.75% (inactive). `CN(c1ccccc1)S(=O)(=O)c1cc(C(=O)Nc2nc3ccccc3[nH]2)ccc1Cl` was tested, and the inhibition was 0.946% (inactive). With `O=C(Nc1ccc2c(c1)OCCO2)c1ccoc1` the inhibition was -9.58% (inactive). `CC(C)[C@H](NC(=O)N1CC(=O)Nc2ccccc21)C(=O)N[C@@H](Cc1c[nH]c2ccccc12)C(=O)O` was tested, and the inhibition was -5.26% (inactive). For `O=C(/C=C/c1ccc2c(c1)OCO2)NCc1cn2cc(Cl)ccc2n1`, the inhibition was -4.65% (inactive). With `CSCC[C@H](NC(=O)N1CCn2c1nc1ccccc12)C(=O)NC1CCCCC1` the inhibition was -2.54% (inactive). `Cc1ccc(N/C=C/C(=O)c2ccccc2)cc1C` was tested, and the inhibition was 95.8% (active). With `O=C(CN1CCN(c2ccccc2F)CC1)c1ccc2c(c1)OCO2` the inhibition was -2.86% (inactive). With `COc1ccccc1OCC(=O)O/N=C(\N)c1ccccn1` the inhibition was 13.8% (inactive). `Cn1c2ccccc2c2cc(/C=C(\NC(=O)c3ccccc3)C(=O)NCC(=O)O)ccc21` was tested, and the inhibition was -6.28% (inactive). With `COc1ccc(CCc2nc(-c3cccs3)no2)cc1` the inhibition was 19.7% (inactive). `COc1ccc(C2=NOC(COC(=O)c3ccc4ccccc4n3)C2)cc1` (stereo unspecified) was tested, and the inhibition was -7.77% (inactive). For `CC(=O)Oc1ccc(-c2nc3c(C)cccc3c(=O)o2)cc1`, the inhibition was 13.4% (inactive). For `C/C(=N/NC(=O)CCc1ccccc1)c1ccco1`, the inhibition was 12.1% (inactive). In the case of `O=C(c1ccco1)N1CCN(C(=O)c2cc(-c3ccccc3F)no2)CC1`, the inhibition is reported as 4.97% (inactive). `COC(=O)c1c(NC(=O)c2ccccc2F)sc2c1C(C(=O)OC)CC2` (stereo unspecified) was tested, and the inhibition was -5.07% (inactive). With `O=C(Cc1nc2ccccc2[nH]c1=O)c1ccc(Cl)cc1` the inhibition was 50.3% (active). In the case of `N=c1oc2ccccc2cc1C(=O)N/N=C/c1ccccc1`, the inhibition is reported as 89.2% (active). With `CCCCCCCCCOC1OC(CO)C(O)C(O)C1NC(C)=O` (stereo unspecified) the inhibition was -4.5% (inactive). In the case of `Cn1ncc2c(NNC(=O)Cc3cccc4ccccc34)ncnc21`, the inhibition is reported as -8.95% (inactive). For `Cc1ccc(C(=O)Nc2nc(N)n(-c3ccccc3)n2)cc1`, the inhibition was -27.7% (inactive). With `Cc1cc(C(=O)NNC(=O)c2ccccc2O)c(C)o1` the inhibition was 0.955% (inactive). `O=C(Nc1ccc(C2CC2(Cl)Cl)cc1)c1cccc([N+](=O)[O-])c1` (stereo unspecified) was tested, and the inhibition was 76.9% (active). `O=[N+]([O-])c1ccc2nc(-c3ccccn3)[nH]c2c1` was tested, and the inhibition was 55.5% (active). `O=C(N/N=C/c1ccc([N+](=O)[O-])cc1)C(=O)N1CCCC1` was tested, and the inhibition was -54.5% (inactive). For `CCCc1ccc(OCC(O)CN2CCN(CCO)CC2)cc1` (stereo unspecified), the inhibition was 5.43% (inactive). For `CC(C)c1nc(SCC(=O)NC(=O)NC(C)(C)C)n[nH]1`, the inhibition was -25.6% (inactive). With `Clc1ccc(COn2c(-c3ccc(Cl)cc3Cl)nc3ncccc32)cc1` the inhibition was 3.31% (inactive). `CCN(CC)CCCNC(=O)COc1ccc2oc3c(c2c1)CCCC3` was tested, and the inhibition was -9.52% (inactive). `Cc1nnc(Nc2ccccc2F)s1` was tested, and the inhibition was 8.06% (inactive). `COc1cccc2sc(Nc3nc(C)c(C(C)=O)s3)nc12` was tested, and the inhibition was 87.8% (active). For `CSc1ccc(/C=N/NC(=O)c2cccc(Cl)c2)cc1`, the inhibition was 94.4% (active). For `CC1=NN(C(=O)CCc2ccccc2O)C(O)(C(F)(F)F)C1` (stereo unspecified), the inhibition was 13.7% (inactive). In the case of `CN(CCO)c1ccc(/C=N/Nc2nncc3ccccc23)cc1`, the inhibition is reported as 96.7% (active). In the case of `O=C(CCNC(=O)c1ccccc1)Nc1nc2ccccc2s1`, the inhibition is reported as -6.27% (inactive). In the case of `OCCC#Cc1ccc(CN2CCN(Cc3ccsc3)C(CCO)C2)cc1` (stereo unspecified), the inhibition is reported as -21.1% (inactive).
